In PubChem BioAssay (NCI):
This is part of a sample that, as a whole, favours compounds with a hit. Of some 79,000 tested, about 15% had one in any assay. Unmarked numbers belong to inactive results. Active and inactive are the calls of the source. Cut-off read from the data, not from the text of the source: active = growth inhibition above about 70%; inactive = the rest.

Assay: NCI Yeast Anticancer Drug Screen. Data for the bub3 strain (AID 167)
Settings: S. cerevisiae bub3 mutant strain, at 11.0 µM, hits give high values
Summary of the method: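 Steps: expose the mutant yeast strain to compound; grow alongside vehicle-treated cultures; measure growth; express inhibition against the vehicle cultures.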

Row | SMILES | growth inhibition
1 | CC1(C)[C@@H]2CC[C@]1(C)[C@H](OC(=O)CSC#N)C2 | -19%
2 | S=C(N/N=C(/c1ccccc1)c1ccccn1)N1CCCCCC1 | 22%
3 | Cc1ccc2[nH]c3c(C)c4cc[n+](C)cc4c(C)c3c2c1 | 23%
4 | CNC(=O)OCc1c(COC(=O)NC)c(-c2ccc(-c3ccccc3)cc2)n(C)c1C | -15%
5 | COc1ccccc1/C=C1\Sc2scc(-c3cccc([N+](=O)[O-])c3)[n+]2C1=O | 99% (active)
6 | O=[N+]([O-])c1ccc2c(c1)C(N1CCN(CCO)CC1)Cc1ccc(F)cc1S2 (stereo not drawn) | 0%
7 | Cc1ccc(CCC2=CCCc3c2ccc2ccccc32)cc1 | -4%
8 | O=[N+]([O-])c1cccc2nccc(NCCCO)c12 | -14%
9 | Cc1ccc(-n2cc(-c3ccc(Cl)cc3)c(C#N)c2N)cc1 | 3%
10 | Cc1ccc(S/N=C\c2ccccc2O)cc1 | -2%
11 | O=C(O)C1OC1(c1cccc(Cl)c1)c1ccccc1Cl (stereo not drawn) | 9%
12 | NC(=S)N/N=C\c1nccc2ccccc12 | 26%
13 | Clc1cccc(C(Nc2nncs2)Nc2nncs2)c1Cl | 0%
14 | O=C(OCC=C1CCCC1)c1cc([N+](=O)[O-])cc([N+](=O)[O-])c1 | -1%
15 | O=C(Nc1ccccc1)C(=O)C(C(=O)c1ccccc1)C(c1ccccc1)c1ccccc1 (stereo not drawn) | 3%
16 | N#CN1C2CCC1CC(=O)C2 | 15%
17 | COc1ccccc1C(=O)OCC1CCCN2CCCCC12 (stereo not drawn) | 31%
18 | CCNc1nnc(CSc2nc(-c3ccccc3)c(-c3ccccc3)[nH]2)s1 | -23%
19 | O=C1c2ccccc2-c2n[nH]c3cccc1c23 | 22%

Same assay, conditions: S. cerevisiae bub3 mutant strain, at 33.0 µM, hits give high values

Row | SMILES | growth inhibition
20 | CCC/C(Cl)=N\OC(=O)Nc1cccc(C(F)(F)F)c1 | 47%
21 | [O-][n+]1c2ccc(O)cc2nc2ccc(Cl)cc21 | 41%
22 | Clc1ccccc1C1OC1c1ccccc1Cl (stereo not drawn) | -42%
23 | c1ccc2c(c1)c1ncccc1c1nccnc21 | -5%
24 | CC(=O)Nc1ccc2c(c1)C(=Nc1ccc(C(=O)O)cc1)c1ccccc1-2 | 11%
25 | COc1ccc(OC)c2cc3ccccc3cc12 | 33%
26 | COc1cc(C2c3cc4c(cc3OC(NNc3ccccc3)C2C)OCO4)cc(OC)c1OC (stereo not drawn) | 89% (active)
27 | O=C1c2cc([N+](=O)[O-])ccc2-c2cccc(F)c21 | 16%
28 | CCCCCCCCCCCC(=O)N(C)C | 18%
29 | CCCCCCCCCCCC1=C(O)C(=O)C=C(O)C1=O | 96% (active)
30 | Cc1ccc(CSC(N)=Nc2ccccc2)cc1C | 14%
31 | CCCCCCCCCCC1CCC(=O)O1 (stereo not drawn) | 0%
32 | O=[N+]([O-])c1cc(CCl)ccc1CCl | 92% (active)
33 | Nc1ccc2c(c1)C(=O)c1cccc(N)c1C2=O | 72% (active)
34 | CCCCCCCCCCNC(=O)OCC | 8%
35 | CC1=C(C)Cc2c(O)ccc(O)c2C1 | 3%
36 | COc1ccc2c(c1)C(=O)c1ccccc1C2 | 82% (active)
37 | CCC(=O)OCCn1c2nc(=O)[nH]c(=O)c-2nc2cc(C)c(C)cc21 | 5%
38 | O=C(OCCN1CCCCCC1)C(c1ccsc1)C1CCCCC1 (stereo not drawn) | 58%
39 | Oc1c(Br)cc(Br)cc1C1CCCCC1 | 96% (active)

Row | SMILES | growth inhibition
40 | CC1(C)[C@@H]2CC[C@]1(C)[C@H](OC(=O)CSC#N)C2 | 81% (active)
41 | S=C(N/N=C(/c1ccccc1)c1ccccn1)N1CCCCCC1 | 13%
42 | Cc1ccc2[nH]c3c(C)c4cc[n+](C)cc4c(C)c3c2c1 | 51%
43 | CNC(=O)OCc1c(COC(=O)NC)c(-c2ccc(-c3ccccc3)cc2)n(C)c1C | 0%
44 | COc1ccccc1/C=C1\Sc2scc(-c3cccc([N+](=O)[O-])c3)[n+]2C1=O | 95% (active)
45 | O=[N+]([O-])c1ccc2c(c1)C(N1CCN(CCO)CC1)Cc1ccc(F)cc1S2 (stereo not drawn) | -5%
46 | Cc1ccc(CCC2=CCCc3c2ccc2ccccc32)cc1 | 5%
47 | O=[N+]([O-])c1cccc2nccc(NCCCO)c12 | -18%
48 | Cc1ccc(-n2cc(-c3ccc(Cl)cc3)c(C#N)c2N)cc1 | -2%
49 | Cc1ccc(S/N=C\c2ccccc2O)cc1 | -5%
50 | O=C(O)C1OC1(c1cccc(Cl)c1)c1ccccc1Cl (stereo not drawn) | 70% (active)
51 | NC(=S)N/N=C\c1nccc2ccccc12 | 96% (active)
52 | Clc1cccc(C(Nc2nncs2)Nc2nncs2)c1Cl | 12%
53 | O=C(OCC=C1CCCC1)c1cc([N+](=O)[O-])cc([N+](=O)[O-])c1 | 61%
54 | O=C(Nc1ccccc1)C(=O)C(C(=O)c1ccccc1)C(c1ccccc1)c1ccccc1 (stereo not drawn) | 9%
55 | N#CN1C2CCC1CC(=O)C2 | 27%
56 | COc1ccccc1C(=O)OCC1CCCN2CCCCC12 (stereo not drawn) | 97% (active)
57 | CCNc1nnc(CSc2nc(-c3ccccc3)c(-c3ccccc3)[nH]2)s1 | 87% (active)
58 | O=C1c2ccccc2-c2n[nH]c3cccc1c23 | 46%
